# Experimental data as given in publication PMC4336329 (PLoS ONE, 2015).
# Screen size: about 310,000 compounds; about 14,000 (4.5%) showed an effect of 50% or more. The effect is printed as a negative number. For the sample, strong results were picked, then their nearest neighbours and some compounds at random.
# Biological target: human ether-à-go-go-related gene (hERG) potassium channel (human, UniProt Q12809)
# Test: primary screen, population patch clamp on CHO cells stably expressing hERG; higher = less effect of the substance
# 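Also: peak tail current of the secondary pulse compared with the same well before compound.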
# Sequence of human ether-à-go-go-related gene (hERG) potassium channel (Q12809 whole entry, looked up): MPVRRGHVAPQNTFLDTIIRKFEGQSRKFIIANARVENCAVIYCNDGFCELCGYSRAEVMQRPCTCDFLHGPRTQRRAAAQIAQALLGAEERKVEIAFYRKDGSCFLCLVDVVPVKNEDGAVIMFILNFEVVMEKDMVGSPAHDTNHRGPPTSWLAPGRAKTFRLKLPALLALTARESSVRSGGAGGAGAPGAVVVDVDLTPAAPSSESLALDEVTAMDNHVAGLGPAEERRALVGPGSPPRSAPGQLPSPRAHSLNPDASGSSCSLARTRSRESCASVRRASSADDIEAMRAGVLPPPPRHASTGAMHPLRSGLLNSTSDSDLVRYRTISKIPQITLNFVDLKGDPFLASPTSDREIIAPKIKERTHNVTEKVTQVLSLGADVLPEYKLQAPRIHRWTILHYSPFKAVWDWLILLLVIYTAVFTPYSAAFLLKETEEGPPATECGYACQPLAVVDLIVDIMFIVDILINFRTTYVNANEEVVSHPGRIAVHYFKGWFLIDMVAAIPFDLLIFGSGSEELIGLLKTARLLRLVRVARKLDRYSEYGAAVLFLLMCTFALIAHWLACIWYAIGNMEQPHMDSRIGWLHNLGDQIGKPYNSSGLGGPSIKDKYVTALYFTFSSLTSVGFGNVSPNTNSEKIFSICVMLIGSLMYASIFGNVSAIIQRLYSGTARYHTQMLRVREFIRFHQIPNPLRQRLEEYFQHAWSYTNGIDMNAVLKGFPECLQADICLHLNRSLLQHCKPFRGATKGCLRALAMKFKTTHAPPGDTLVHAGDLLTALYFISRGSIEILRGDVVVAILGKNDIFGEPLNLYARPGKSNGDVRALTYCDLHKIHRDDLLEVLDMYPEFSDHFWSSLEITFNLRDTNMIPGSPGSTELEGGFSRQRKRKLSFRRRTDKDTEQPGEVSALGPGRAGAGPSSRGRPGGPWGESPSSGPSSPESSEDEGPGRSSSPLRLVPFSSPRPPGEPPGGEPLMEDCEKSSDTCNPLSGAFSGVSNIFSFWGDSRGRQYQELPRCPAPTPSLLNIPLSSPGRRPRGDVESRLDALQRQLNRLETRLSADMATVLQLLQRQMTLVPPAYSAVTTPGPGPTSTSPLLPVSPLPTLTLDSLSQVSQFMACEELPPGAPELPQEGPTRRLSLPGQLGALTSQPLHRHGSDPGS
row,SMILES,"hERG current change (%, negative = inhibition) at 10uM"
1,COc1ccc(OCCN2C(=O)NC3(CCc4ccccc4C3)C2=O)cc1 (centres unmarked),-49.7%
2,COC(=O)c1ccc(NC(=O)c2ccc3nc(C)sc3c2)cc1,15.8%
3,O=C(COC(=O)c1ccccc1O)Nc1ccc(OC(F)F)cc1,2.74%
4,CC(C)(C)C(=O)N1CCN(c2ccc([N+](=O)[O-])cc2-n2cccc2)CC1,-26.3%
5,O=[N+]([O-])c1cccc(S(=O)(=O)Nc2ccc(Cc3ccncc3)cc2)c1,-72.2%
6,COc1cc(Nc2c3c(nc4ccccc24)CCC3)cc(OC)c1OC,-60%
7,COC(=O)c1ccc(CSc2nc3cc(Cl)ccc3s2)o1,9.32%
8,CC1(C)Cc2nc3scc(NC(=O)c4ccccc4)c3cc2CO1,-0.679%
9,Cc1ccc(S(=O)(=O)N2CCC(C(=O)N[C@H](C(=O)NCc3ccco3)C(C)C)CC2)cc1,-15.9%
10,COc1cccc(CCc2nnc(CCC(=O)NCCc3cccc(C)n3)o2)c1,24.7%
11,Cc1ccc(S(=O)(=O)N2CCOCC2)cc1C(=O)NCCCn1ccnc1,15.6%
12,Cc1cccn2c(=O)c3cc(C(=O)NCCN4CCOCC4)c(=N)n(Cc4ccc(F)cc4)c3nc12,-72.9%
13,Cn1c(=O)c2c(nc(SCc3cccnc3)n2Cc2ccc(F)cc2)n(C)c1=O,-30.7%
14,O=C(CN(Cc1ccc(Cl)cc1)C(=O)c1csnn1)NCc1ccccc1,-56.7%
15,Cc1ccc(NS(=O)(=O)c2ccc(C(=O)N3CCCCCC3)cc2)cc1,-8.38%
16,CSc1nnc([C@@H](N)Cc2c[nH]c3ccccc23)o1.Cl,30.1%
17,CCOc1cc(/C=N/NC(=O)CN2CCCCC2)ccc1OCc1ccccc1,-59.9%
18,Cc1ccc2cc3cc(C(=O)NCCCN4CCCCCC4)oc3nc2c1,-50.6%
19,O=c1cc(CSc2ccccn2)c2ccccc2[nH]1,9.52%
20,CCOC(=O)C1CCCN(C(=O)c2cc3ccc(OC)cc3[nH]2)C1 (centres unmarked),6.4%
21,COc1ccc(-c2c[n+]3c(n2-c2ccccc2)SCC3)cc1.[Br-],-45.7%
22,Nc1nc(CN2CCN(Cc3ccc4c(c3)OCO4)CC2)nc(Nc2ccccc2)n1,-75.6%
23,Cc1ccc(C)c(NC(=O)CN(C)C(=O)[C@@H](NC(=O)c2ccc(C(C)(C)C)cc2)C(C)C)c1,-16.5%

row,SMILES,"hERG current change (%, negative = inhibition) at 10uM"
1,CCOC(=O)c1ccc(NC(=O)c2ccc(OC(C)C)c(OC)c2)cc1,-3.47%
2,Cc1cccc(CN2CCN(Cc3cccc4nonc34)CC2CCO)n1 (centres unmarked),-24.1%
3,CC(=O)N1CCc2cc(S(=O)(=O)CCC(=O)Nc3ccccc3F)ccc21,13.3%
4,O=C(COc1cccnc1[N+](=O)[O-])N1N=C(c2ccc(Cl)cc2)CC1c1ccco1 (centres unmarked),16.9%
5,Cc1ccc(NC(=O)CN2CCCCC2)c2c1CC(C)(C)O2,1.17%
6,Cc1cccc(CCNCc2cc3cc(C)cc(C)c3[nH]c2=O)c1,-30.8%
7,O=C(O)c1ccc(NS(=O)(=O)c2cccc(C(=O)Nc3ccc([N+](=O)[O-])cc3)c2)cc1,18.8%
8,CCCOc1ccc(C(=O)Nc2cccnc2)cc1,3.01%
9,Cc1ccc(NC(=S)NC2CCN(Cc3ccccc3)CC2)c(C)c1,-12.9%
10,CC(=O)N1Cc2ccccc2CC1C(=O)O (centres unmarked),-7.43%
11,CN(C)S(=O)(=O)Oc1ccccc1C(=O)Nc1ccc(F)cc1F,2.34%
12,O=C(COC(=O)c1ccc(Cl)nc1)NC1CCCCCC1,-5.25%
13,Cc1ccccc1Nc1cc(C(=O)NCC2CCCO2)c2ccccc2n1 (centres unmarked),-15.6%
14,Cc1ccc(C(=O)N/C(=C\c2ccc(-c3ccccc3[N+](=O)[O-])o2)C(=O)NCCN(C)C)cc1,-55.4%
15,CC(N=Cc1cc([N+](=O)[O-])ccc1O)c1ccccc1 (centres unmarked),11.7%
16,CCN1CCN(Cc2cc(Br)ccc2O)CC1,-22.7%
17,CN1CCN(c2ccc(N)c(N3CCN(C)CC3)c2)CC1,13.4%
18,O=C(c1cccc(F)c1)N1C2C=CC(C2)C1(C(F)(F)F)C(F)(F)F (centres unmarked),-0.667%
19,O=C(CN1CCN(C(=O)c2ccco2)CC1)Nc1ccccc1-c1ccccc1,-50.5%
20,COC(=O)[C@H](CCSC)NC(=O)NCc1cccs1,20.6%
21,CC1CCCC(N2CCN(C(=O)c3ccc([N+](=O)[O-])cc3)CC2)C1.O=C(O)C(=O)O (centres unmarked),-71.9%
22,Cc1cccnc1NC(=O)CNC(=O)C12CC3CC(CC(Cl)(C3)C1)C2,13%
23,COCC(=O)NC1CCN(CC(=O)Nc2ccc(OC)cc2[N+](=O)[O-])CC1,-2.46%

row,SMILES,"hERG current change (%, negative = inhibition) at 10uM"
1,CCCn1c2ccccc2c2nnc(SCC(=O)Nc3cc(C)on3)nc21,-0.11%
2,Cc1oc2ccc(O)c(CN(C)C)c2c1C(=O)c1ccccc1,-42.4%
3,Cc1cccn2c(=O)c3cc(C#N)c(=NC(=O)c4cccs4)n(CC(C)C)c3nc12,-11.5%
4,O=C(CCCn1c(SCC(=O)Nc2ccccc2Cl)nc2ccccc2c1=O)NCC1CCCO1 (centres unmarked),-48.9%
5,CC(C)(C)CN1CCNC(=O)C1CC(=O)NC1Cc2ccccc2C1 (centres unmarked),4.08%
6,Cc1ccc2c(c1)N(C(=O)CCC(=O)NCCN1CCOCC1)CCO2,-5.63%
7,CCCCCC(=O)N1CCN(CCN=CC2=C(O)CC(c3ccc(OC)c(OC)c3)CC2=O)CC1 (centres unmarked),-78.8%
8,CSc1ncccc1C(=O)OCC(=O)Nc1ccc2c(c1)CCC2,9.67%
9,O=S(=O)(c1cccs1)N1CCN(c2ccccc2Cl)CC1,9.51%
10,O=C(CN1CCN(S(=O)(=O)c2ccc(F)c(Cl)c2)CC1)N1CCNC1=O,-1.79%
11,O=C(/C=C/c1ccc(O)c(O)c1)NC(=O)c1ccccc1O,6.74%
12,CC(C)(C)NC(=O)C(c1ccc(O)cc1)N(C(=O)CCC(=O)Nc1nccs1)c1cccc(F)c1 (centres unmarked),16.8%
13,CCN1CCN(c2cc(C)c3cc(NC(=S)N4CCCCC4)ccc3n2)CC1,-50.1%
14,C=CCC(=O)NC1CC(C)(C)Cc2c1cnn2-c1ccccc1C (centres unmarked),4.35%
15,CC(=O)c1ccc(N2CCN(C(=O)c3ccco3)CC2)c(F)c1,-25.2%
16,CC(C)N(CCNC(=O)c1ccc(CS(=O)(=O)c2c(Cl)cccc2Cl)o1)Cc1ccccc1,-70.6%
17,O=C1c2ccc3c4c(ccc(c24)C(=O)N1c1ccc(O)cc1)C(=O)N(c1ccc(O)cc1)C3=O,23.3%
18,COc1ccc(NC(=S)N2CCC(NC(=O)c3ccco3)CC2)cc1,-6.59%
19,Cc1oc(-c2ccc(Cl)cc2)nc1CSCC(=O)NC1CCN(Cc2ccccc2)CC1,-73.1%
20,O=C(CSc1nnc(SCc2ccc(F)cc2)s1)Nc1ccc(C(=O)O)cc1,18.6%
21,COc1cccc(-c2nc(CS(=O)(=O)CC(=O)NCCCN3CCN(C)CC3)c(C)o2)c1,3.5%
22,CC(=O)c1ccc(NS(=O)(=O)c2ccc3c(c2)CCC(=O)N3)cc1,8.49%
23,O=[N+]([O-])c1ccc(N2CCN(c3ccc(Cl)nn3)CC2)c(Cl)c1,-23.7%

row,SMILES,"hERG current change (%, negative = inhibition) at 10uM"
1,COc1ccc(-c2nc3ccccc3c(=O)n2CCCN2CCOCC2)cc1,6.17%
2,O=C1CN(C(=O)c2c(F)cccc2F)C(c2ccc(F)cc2)c2cc(Br)ccc2N1 (centres unmarked),-35.8%
3,CC(C(=O)O)n1nc2ccccc2n1 (centres unmarked),21.4%
4,CCCCCCSc1cc(-c2nc3cnccn3c2NCc2ccccc2)ccc1OC.O=C(O)C(F)(F)F,0.374%
5,Cc1nnsc1C(=O)NNc1ccc(C(C)(C)C)cc1,14.1%
6,CN(CC1CCN(CCc2cccc(C(F)(F)F)c2)CC1)C(=O)c1ccc(F)cc1,-70.8%
7,CCC[N+]12CCC(CC1)C(=C(c1ccccc1)c1ccccc1)C2.[Br-],-70.1%
8,COCCCNCCOCCOc1ccccc1-c1ccccc1.O=C(O)C(=O)O,-29.4%
9,COc1ccc(/C=N/NC(=O)c2ccn[nH]2)cc1COc1ccc(Cl)cc1,2.09%
10,O=C(OCC(=O)N1CCN(C(=O)c2ccco2)CC1)c1ccccc1O,-18.2%
11,COC(=O)CCCC(=O)NC1CC(C)(C)Cc2c1cnn2-c1ccc(C)cc1 (centres unmarked),-24.7%
12,O=C(CCNC(=O)c1ccccc1Cl)Nc1cccc(S(=O)(=O)N2CCOCC2)c1,0.307%
13,COc1cc(O)c(C(CCN2CCN(c3ccccc3)CC2)c2ccc3c(c2)OCO3)c(OC)c1 (centres unmarked),-16.6%
14,O=c1c2ccccc2oc2nc(-c3ccco3)n(Cc3ccccc3)c(=O)c12,-9.22%
15,CCCC(=O)N1CCC(Cc2ccccc2)CC1,9.83%
16,Cc1cc(C)cc(COc2ccc3c(C)c(CC(=O)O)c(=O)oc3c2C)c1,-41.4%
17,Cc1cc(=O)[nH]c(SCC(=O)N(CCC#N)c2ccccc2)c1C#N,15.3%
18,C#CCNC(=O)C1=C[C@H](c2ccc(C(F)(F)F)cc2)C[C@H](OCCCCO)O1,-6.12%
19,NC(=O)CSc1nnc(-c2cccs2)n1Cc1ccco1,-13.9%
20,CCCn1c(=N)c(C(=O)NCC2CCCO2)cc2c(=O)n3cccc(C)c3nc21 (centres unmarked),-76.3%
